# High-throughput results deposited in PubChem BioAssay by Broad Institute.
# Pf Dd2 growth: P. falciparum Dd2 growth inhibition; SYBR Green, 72 h; hits give low values; activity change, % at 10 µM; hit rate 2.3% among 94,000; AID 1159554; in the data active = activity change below about -80%; inconclusive = no clear call, values can overlap the other calls
# T cruzi growth-1: T. cruzi proliferation inhibition. T. cruzi beta-gal in NIH3T3, GalScreen luminescence, 90 h. hit rate 5.9% among 77,000. inhibition, % at 8.34 µM;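 active = mean inhibition above about 93%, with at least 55% of replicates each passing it, limit read from the data, passing the limit was not always enough; inconclusive = only one of those two conditions holds; inactive = neither condition holds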
# C diff HTS: C. difficile growth inhibition; Clostridium difficile clinical isolate growth, OD600, 24 h; hits give low values; growth activity, negative = inhibition, % at 16 µg/mL (by protocol); hit rate 0.25% among 86,000; AID 1259249;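 active = mean growth activity at or below -80% and every replicate also at or below -80%; inconclusive = mean at or below -80% but some replicate above -80%; inactive = mean growth activity above -80%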;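 note: 0% = DMSO wells and -100% = levofloxacin 16 µg/mL wells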
# T cruzi growth-2: Trypanosoma cruzi proliferation inhibition; shares compounds with T cruzi growth-1; T. cruzi beta-gal in NIH3T3, GalScreen luminescence, 90 h; AID 651739; hit rate 72% among 5,600; inhibition, % at 8.35 µM;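 active = mean replicate inhibition above about 95% and at least 55% of replicates individually reaching it, limit read from the data; inconclusive = only one of the two criteria is met; inactive = neither criterion is met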
# T cruzi growth-3: blocks T. cruzi growth in NIH3T3 host cells; shares compounds with T cruzi growth-1; T. cruzi beta-gal in NIH3T3, GalScreen luminescence, 90 h; inhibition, % at 2.09 µM; hit rate 21% among 5,600;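 active = mean inhibition above about 95%, with at least 55% of replicates also reaching it, limit read from the data; inconclusive = meets just one of the two conditions; inactive = meets neither condition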;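 note: plate controls were neutral control median for no effect and positive control median for full effect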
# 3T3 cytotox: NIH/3T3 (mouse) viability loss; AID 651742; cytotoxicity (signal decrease), % at 8.35 µM; NIH/3T3 viability, CellTiter-Glo ATP luminescence, 90 h; shares compounds with T cruzi growth-1; hit rate 14% among 5,600;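 active = mean signal decrease across replicates above about 35% based on untreated-well scatter, with enough replicates individually passing, limit read from the data; inconclusive = no rule stated though some were filed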;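 note: 0% = median of neutral control wells and 100% = median of positive control wells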
# 3T3 cytotox 2: NIH/3T3 (mouse) viability loss | shares compounds with T cruzi growth-1 | NIH/3T3 viability, CellTiter-Glo ATP luminescence, 90 h | hit rate 56% among 5,600 | inhibition, % at 24.9 µM;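 active = mean loss of cell viability signal at or above a set limit, and enough replicates individually reaching it; inconclusive = meets only the mean limit or only the replicate share; inactive = meets neither condition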;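 note: 0% = median of neutral control wells and 100% = median of positive control wells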
# * = called active by the depositor; ? = inconclusive; nt = no result shown. This is a sample that favours compounds with a hit; in the whole collection about 6.7% have one here.
SMILES,Pf Dd2 growth,T cruzi growth-1,C diff HTS,T cruzi growth-2,T cruzi growth-3,3T3 cytotox,3T3 cytotox 2
O=C(Nc1ccccc1)N1CCCCN2[C@H](C1)[C@@H](c1ccc(C#Cc3cccnc3)cc1)[C@@H]2CO,-28.5,26.8,24.4,nt,nt,nt,nt
Cc1ccc(S(=O)(=O)N(C)C[C@@H]2OCCCC[C@H](C)Oc3ccc(NC(=O)Nc4ccc(F)cc4)cc3C(=O)N([C@H](C)CO)C[C@@H]2C)cc1,-61.4,109.0*,nt,96.7*,106.6*,3.0,41.4*
C[C@@H]1CCCCO[C@H](CN(C)C(=O)C2CCCCC2)[C@H](C)CN([C@@H](C)CO)C(=O)c2cc(NC(=O)CCCCCC(=O)Nc3ccccc3N)ccc2O1,-73.5,102.3,0.5,nt,nt,nt,nt
CO[C@H]1CN(C)C(=O)c2ccc(NC(=O)c3nc4ccccc4s3)cc2OC[C@@H](C)N(Cc2cccnc2)C[C@@H]1C,-35.1,57.9,0.5,nt,nt,nt,nt
N#C[C@H]1[C@H](c2ccc(C3=CCCC3)cc2)[C@H](CO)N1C(=O)C1CC1,-13.2,101.6*,-1.9,96.4*,49.9,8.5,14.6
O=C(c1ccc2c(c1)OCO2)N1CCCCN2[C@H](CO)[C@@H](c3ccc(-c4ccccc4)cc3)[C@H]2C1,-0.2,101.8*,-0.9,85.9,55.5,28.3,68.0*
COc1ccc(-c2ccc([C@@H]3[C@@H](C#N)N(C(=O)C4CCCC4)[C@H]3CO)cc2)cc1,-20.6,42.5,8.3,nt,nt,nt,nt
CN1C(=O)c2cc(NC(=O)Nc3ccccc3F)ccc2OC[C@@H]2O[C@@H](CC(=O)O)CC[C@H]21,8.3,-4.5,1.8,nt,nt,nt,nt
CC(C)CC#Cc1ccc2c(c1)O[C@H](CN(C)S(=O)(=O)c1cccc(F)c1)[C@@H](C)CN([C@H](C)CO)S2(=O)=O,-62.6,118.5*,6.8,100.6*,106.8*,32.3,60.8*
O=C(NC[C@H]1N[C@H](CO)[C@@H]1c1ccc(-c2ccccc2)cc1)C1CCC1,5.2,31.4,-0.4,nt,nt,nt,nt
C[C@@H]1CN([C@@H](C)CO)C(=O)Cc2cc(NC(=O)CCCN(C)C)ccc2O[C@H]1CN(C)S(C)(=O)=O,16.6,-9.0,-2.3,nt,nt,nt,nt
C[C@H](CO)N1C[C@H](C)[C@H](CN(C)Cc2ccccc2)Oc2cc(C3=CCCC3)ccc2S1(=O)=O,-30.6,108.0*,7.2,107.6*,51.1,7.3,105.0*
C[C@H](O)C#Cc1ccc([C@@H]2[C@@H](CO)N3CCCCN(S(=O)(=O)c4ccccc4)C[C@@H]23)cc1,-15.8,24.0,-3.6,nt,nt,nt,nt
O=C(C[C@H]1CC[C@@H]2[C@H](COC[C@@H](O)CN2Cc2ccc(Cl)cc2)O1)NCc1cccc(F)c1,-7.5,nt,21.4,nt,nt,nt,nt
Cc1ccc(S(=O)(=O)N(C)C[C@@H]2OCCCC[C@H](C)Oc3ccc(NC(=O)C4CCCCC4)cc3C(=O)N([C@H](C)CO)C[C@@H]2C)cc1,-73.2,80.1,-2.5,nt,nt,nt,nt
CCc1csc(N2[C@H](C#N)[C@@H](c3ccc(-c4cccc(F)c4)cc3)[C@H]2CO)n1,-14.3,100.4*,12.6,108.1*,88.9,29.0,31.4*
O=C(c1ccc(F)cc1)N1CCCCN2[C@H](CO)[C@H](c3ccc(-c4ccc(F)cc4)cc3)[C@@H]2C1,4.1,104.7*,43.4,108.1*,51.5,16.8,72.7*
Cc1cccc(-c2ccc([C@@H]3[C@@H](CO)N4CCCCN(C(=O)c5ccc6c(c5)OCO6)C[C@@H]34)cc2)c1,-11.4,54.9,-3.7,nt,nt,nt,nt
C[C@H]1CN([C@@H](C)CO)C(=O)c2cccc(NC(=O)Nc3cccc4ccccc34)c2O[C@@H]1CN(C)C(=O)Nc1ccccc1,-11.9,81.4,-1.0,nt,nt,nt,nt
C[C@@H]1CCCCO[C@@H](CN(C)CC2CCCCC2)[C@H](C)CN([C@@H](C)CO)C(=O)c2cc(NC(=O)Nc3ccc(C(F)(F)F)cc3)ccc2O1,-64.1,?,-61.5,85.0,108.4*,116.6*,104.0*
O=C(CN1CCOCC1)N1CCCCN2[C@H](CO)[C@H](c3ccc(C#Cc4ccccc4)cc3)[C@@H]2C1,14.5,103.2*,-17.0,105.6*,30.0,41.2*,66.7*
CCC(=O)Nc1ccc2c(c1)C(=O)N(C)C[C@@H](OC)[C@H](C)CN(Cc1cccnc1)[C@H](C)CO2,41.0,-51.6,-1.2,nt,nt,nt,nt
C[C@@H]1CCCCO[C@H](CN(C)C(=O)c2ccncc2)[C@H](C)CN([C@H](C)CO)C(=O)c2cc(NC(=O)c3ccccc3)ccc2O1,-7.3,97.1*,-0.7,23.5,-16.6,12.0,10.7
COc1ccc(S(=O)(=O)Nc2ccc3c(c2)C(=O)N([C@H](C)CO)C[C@@H](C)[C@H](CN(C)C(=O)Nc2cccc4ccccc24)OCCCC[C@@H](C)O3)cc1,-32.3,86.9,nt,nt,nt,nt,nt
O=C(C[C@@H]1C[C@@H]2c3cc(NS(=O)(=O)c4ccc(F)cc4)ccc3O[C@@H]2[C@H](CO)O1)NCc1ccc(Oc2ccccc2)cc1,-58.8,105.0*,-0.7,99.9*,-19.6,4.1,11.3
SMILES,Pf Dd2 growth,T cruzi growth-1,C diff HTS,T cruzi growth-2,T cruzi growth-3,3T3 cytotox,3T3 cytotox 2
C[C@@H]1CN([C@H](C)CO)S(=O)(=O)c2ccc(C#CCC3CCCC3)cc2O[C@H]1CN(C)C(=O)CN(C)C,-65.0,113.3,1.5,nt,nt,nt,nt
O=C(C[C@@H]1CC[C@H]2[C@@H](COC[C@@H](O)CN2S(=O)(=O)c2ccc(Cl)cc2)O1)NCc1ccc(Cl)c(Cl)c1,-1.4,88.0,nt,nt,nt,nt,nt
C[C@H]1CN([C@@H](C)CO)C(=O)Cc2cc(NC(=O)c3ccncc3)ccc2O[C@@H]1CN(C)S(C)(=O)=O,10.5,19.1,-2.4,nt,nt,nt,nt
C[C@@H]1CN([C@@H](C)CO)C(=O)c2cc(NC(=O)Nc3ccc4c(c3)OCO4)ccc2O[C@@H](C)CCCCO[C@H]1CN(C)Cc1ccc(C(F)(F)F)cc1,-75.6,81.3,nt,nt,nt,nt,nt
C[C@@H]1CN([C@H](C)CO)C(=O)c2cccc(NC(=O)CCCCCC(=O)Nc3ccccc3N)c2O[C@@H]1CN(C)CC1CC1,-45.2,nt,7.4,nt,nt,nt,nt
CN(C)CC#Cc1ccc([C@@H]2[C@H]3CN(C(=O)Nc4ccccc4F)CCCCN3[C@H]2CO)cc1,7.9,68.4,2.8,nt,nt,nt,nt
C[C@@H]1CCCCO[C@H](CN(C)S(=O)(=O)c2ccc(Cl)cc2)[C@H](C)CN([C@H](C)CO)C(=O)c2cc(N(C)C)ccc2O1,-69.4,101.5*,-13.0,104.5*,23.7,14.2,-2.5
C[C@H]1CN([C@@H](C)CO)S(=O)(=O)c2ccc(C#CC3CC3)cc2O[C@@H]1CN(C)Cc1ccccn1,-46.2,109.0*,-10.6,91.0,71.0,27.1,79.9*
CN1c2ccc(-c3cccc(C#N)c3)cc2[C@H]2[C@H](CCN2C(=O)CN2CCOCC2)[C@@H]1CO,-65.1,57.4,-6.4,nt,nt,nt,nt
C[C@H](CO)N1C[C@H](C)[C@@H](CN(C)CC2CCCCC2)OCCCC[C@H](C)Oc2ccc(N(C)C)cc2C1=O,-9.8,99.0*,4.7,109.8*,82.8,-11.1,14.2
CC(C)NC(=O)N(C)C[C@H]1Oc2c(NS(=O)(=O)c3ccc(F)cc3)cccc2C(=O)N([C@H](C)CO)C[C@H]1C,-4.4,nt,-2.0,nt,nt,nt,nt
O=C(Nc1ccccc1F)N1CCCCN2[C@H](C1)[C@@H](c1ccc(-c3cccnc3)cc1)[C@@H]2CO,11.3,71.4,-5.8,nt,nt,nt,nt
